# The whole screen tested about 1,100 compounds, of which about 390 (35%) were called active. Another 30% or so got no clear call; they are omitted. Calls follow the shape of the dose curve; as a rule, active = well fitted inhibition curve with a large enough effect; inconclusive = small, poorly fitted or top-dose-only effect; inactive = flat fitted curve, though single readings scatter. Some of the results follow.
# Target: Luciferin 4-monooxygenase (Photinus pyralis) (UniProt P08659)
# Experiment: qHTS of Nrf2 Activators: Hit Validation in Secondary FLuc Assay; also: nearly all actives have a fitted effect of over 65% in size
# Details: firefly luciferase inhibition counter-screen, luminescence; series mostly up to 57.5 µM; activity, negative = inhibition: at the top concentration
# Procedure, shortened: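 Purified firefly luciferase is tested for inhibition by compounds in the presence of its substrates, ATP and D-luciferin, each at Km. Inhibition marks likely false positives arising from reporter-enzyme stabilization.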
# % is scaled to controls: 0 for no effect and ±100 for the full control effect; potency is read from the fitted curve at half-maximal effect.
Compound,"activity, negative = inhibition",Potency
N#CC1=C(N)Oc2c(ccc3ccccc23)C1c1ccsc1 (stereo unspecified),–,16.9 µM (active)
O=C(Nc1c(O)c2ccccc2[nH]c1=O)c1ccco1,-21.5% (inactive),–
C/C(=N\Nc1ccc2nncn2n1)c1ccc(Cl)s1,-3.88% (inactive),–
O=C(Nc1cccc(/C=C/c2ccccn2)c1)c1ccc(-n2cncn2)cc1,–,2.13 µM (active)
Cn1c(=O)c(C(=O)NNC(=O)c2ccccc2F)c(O)c2ccccc21,-25.6% (inactive),–
N/C(=N\OC(=O)c1cc(Cl)ccc1Cl)c1cccnc1,–,4.78 µM (active)
CCCc1nc([N+](=O)[O-])c(S(=O)(=O)c2ccccc2)n1CC(C)C,-3.37% (inactive),–
O=S1(=O)C=C(Sc2nc3cc(Cl)ccc3o2)c2ccccc21,–,0.849 µM (active)
Cc1c(=O)n(OCc2ccc(Cl)cc2)c2ccccc2[n+]1[O-],1.48% (inactive),–
CCCNc1ccc(-c2nc(-c3ccco3)no2)cc1[N+](=O)[O-],–,0.169 µM (active)
COc1ccccc1Cc1c(-c2ccco2)nc2c3ccccc3ccn12,–,0.301 µM (active)
O=C1/C(=C/c2ccccc2)CCc2ccc(Cl)nc21,–,10.7 µM (active)
N/C(=N\OC(=O)c1cc(Cl)ccc1Cl)c1ccncc1,–,15.1 µM (active)
Cc1csc(NC(=O)Nc2ccccc2[N+](=O)[O-])n1,–,2.69 µM (active)
COCCN(C(=O)COC(=O)/C=C/c1ccccc1Cl)c1c(N)n(Cc2ccccc2)c(=O)[nH]c1=O,3.75% (inactive),–
O=C(NCCc1c[nH]c2ccccc12)c1ccc([N+](=O)[O-])o1,-26.1% (inactive),–
COc1cc(/C=N/Nc2nc3ccccc3s2)ccc1OC(=O)c1ccccc1F,–,5.36 µM (active)
C=C(NC(=O)C(=C)NC(=O)c1csc(C2=NC3c4csc(n4)C4NC(=O)c5csc(n5)C(C(C)(O)C(C)O)NC(=O)C5CSC(=N5)/C(=C/C)NC(=O)C(C(C)O)NC(=O)c5csc(n5)C3(CC2)NC(=O)C(C)NC(=O)C(=C)NC(=O)C(=C)NC(=O)C(C(C)C)NC2C=Cc3c(C(C)O)cc(nc3C2O)C(=O)OC4C)n1)C(N)=O (stereo unspecified),–,7.57 µM (active)
Nc1ccccc1N1C(=O)c2cccc3cccc(c23)C1=O,-18.6% (inactive),–
Cc1ccc2nsnc2c1NC(=S)NC(=O)c1ccco1,-3.95% (inactive),–
Nc1ccc2c(c1)Cc1c(F)cccc1-2,–,7.57 µM (active)
COc1ccc(N=Nc2ccc(O)c3ncccc23)cc1,–,9.53 µM (active)
COc1cccc(NC(=O)c2nn(C)cc2Br)c1,–,12 µM (active)

Compound,"activity, negative = inhibition",Potency
Oc1ccccc1-n1nc2ccc3nonc3c2n1,-0.935% (inactive),–
CCn1c(=O)c([N+](=O)[O-])c(NCc2ccco2)c2ccccc21,5.01% (inactive),–
CSc1nsc(SC)c1C(=O)Nc1ccc(C)cc1,-30% (inactive),–
CC(=O)N1CCc2c(sc(NC(=O)CCS(=O)(=O)c3ccccc3)c2C#N)C1,2.37% (inactive),–
Cc1csc(-c2ccc3cc(Cl)cc(Cl)c3n2)n1,–,2.69 µM (active)
COC(CN(C(=O)CCl)C(C(=O)NC1CCCCC1)c1ccccc1C)OC (stereo unspecified),-0.975% (inactive),–
c1ccc2nc3c(ccc4ccccc43)cc2c1,–,1.35 µM (active)
CCn1c(NC(=O)c2cccs2)nc2ccccc21,–,12 µM (active)
COC(=O)c1ccc2nc(-c3cccc(Br)c3)c(CC3CCCCC3)n2c1,-30% (inactive),–
COC(=O)c1ccc2nc(-c3ccco3)c(Cc3cccc(Cl)c3)n2c1,–,12 µM (active)
Cn1nnnc1Sc1ncnc2scc(-c3cccc4ccccc34)c12,-25.5% (inactive),–
COCCn1c(=NC(=O)c2cc(Cl)sc2Cl)sc2cc(S(N)(=O)=O)ccc21,–,15.1 µM (active)
Cc1ccc(-c2cc(-c3cccc(F)c3)n[nH]2)c(O)c1,–,1.2 µM (active)
O=C1C(=Cc2cccc(F)c2)Cc2ccccc21,–,1.51 µM (active)
Cc1nn2c(-c3ccccc3)nnc2c2ccccc12,–,10.7 µM (active)
O=C1C2C3C=CC(C4CC34)C2C(=O)N1/N=C/c1ccc([N+](=O)[O-])o1 (stereo unspecified),-29.9% (inactive),–
Cc1ccc2nc(/C(C#N)=C\c3ccc([N+](=O)[O-])o3)[nH]c2c1,–,8.49 µM (active)
Oc1ccccc1C=NN=Cc1c(O)ccc2ccccc12,–,3.01 µM (active)
Brc1ccccc1C1N=C(c2ccccc2)NO1 (stereo unspecified),–,1.35 µM (active)
COc1ccc(Br)cc1/C=N/Nc1ccccn1,-22.8% (inactive),–
FC(F)(F)c1cc(-c2ccco2)nc(NCc2ccco2)n1,-29.3% (inactive),–
Cc1nc(NC(=O)c2ccc(Br)o2)ccc1Br,–,9.53 µM (active)
Cc1csc2c(=O)sc(NC(=O)c3ccc(F)cc3Cl)nc12,0.172% (inactive),–

Compound,"activity, negative = inhibition",Potency
O=C(Nc1nc2ccc(F)cc2s1)c1ccc([N+](=O)[O-])o1,–,2.13 µM (active)
COc1ccc(OC)c(/C=C2\SC(=S)N(Cc3cccnc3)C2=O)c1,-23.6% (inactive),–
Cc1[nH]c2ccccc2c1N=Nc1ccccc1C(=O)O,–,8.49 µM (active)
Clc1ccc(-c2nnc(-c3cccc4ccccc34)o2)cc1,–,1.35 µM (active)
Cn1c(N)c(C(=O)COC(=O)c2nc(Cl)ccc2Cl)c(=O)n(C)c1=O,-3.17% (inactive),–
c1ccc2c(-c3nc4ncccc4o3)cccc2c1,–,13.5 µM (active)
Cn1nc(C(=O)Nc2c(-c3ccccc3)nc3sccn23)c2ccccc2c1=O,-28.2% (inactive),–
COc1ccc([N+](=O)[O-])cc1NC(=O)c1ccco1,-0.817% (inactive),–
O=[N+]([O-])c1ccccc1C=CC=NN=Cc1ccccc1O,–,0.953 µM (active)
COc1cc2c(cc1NC(=O)c1ccccc1F)CCCC2,–,8.49 µM (active)
CN1CCN(C(=O)CCN2C(=O)/C(=C/c3cccc(Br)c3)SC2=S)CC1,-25.4% (inactive),–
FC(F)(F)c1nnc2c(Sc3ccccn3)nc3ccccc3n12,-5.64% (inactive),–
CC(C)(C)c1csc(NC(=O)CCS(=O)(=O)c2ccc(F)cc2)n1,-18.9% (inactive),–
CCOc1ccccc1NC(=O)C1COc2ccccc2O1 (stereo unspecified),-24% (inactive),–
COc1ccc(NC(=O)CSc2ccc(-c3ccco3)nn2)cc1OC,–,15.1 µM (active)
COc1ccc(OC)c(NC(=O)C(C#N)=Cc2ccco2)c1,–,9.53 µM (active)
O=C(Nc1cc(Br)ccc1O)c1cnn2c(C(F)F)cc(C3CC3)nc12,-21.9% (inactive),–
COc1ccccc1NC(=O)c1ncn(-c2ccccc2)n1,–,10.7 µM (active)
Nc1c(C(=O)c2cccs2)oc2ccccc12,–,9.53 µM (active)
COc1cccc(C(=O)Nc2cc(Cl)c(O)c(Cl)c2)c1,–,12 µM (active)
O=C(N/N=C/c1cn[nH]c1-c1ccccc1)c1ccco1,-26.1% (inactive),–
N/C(=N\OC(=O)c1cccc2ccccc12)c1cccnc1,4.57% (inactive),–
CCOC(=O)Cc1csc(NC(=O)/C=C/c2ccco2)n1,–,4.26 µM (active)

Compound,"activity, negative = inhibition",Potency
CCn1c(=N)n(CC(=O)c2ccco2)c2ccccc21,5.63% (inactive),–
O=C(Oc1ccccc1/C=C\C(=O)c1cc2ccccc2o1)c1ccccc1,–,1.07 µM (active)
O=c1oc2ccccc2nc1/C=C(\O)c1ccc(Br)cc1,–,6.01 µM (active)
O=C(NCc1ccco1)c1cc(=O)c2ccccc2o1,0.0894% (inactive),–
Cc1sc(NC(=O)c2ccco2)c(CN2CCCCC2)c1C,-22.7% (inactive),–
Clc1ccc(/C=N/Nc2nnc(Cl)c3ccccc23)cc1,–,0.338 µM (active)
CCOC(=O)c1c(NC(=O)/C=C/c2ccc(C)o2)sc(C)c1C,–,13.5 µM (active)
Fc1cccc2sc(Nc3nc4ccccc4s3)nc12,–,2.13 µM (active)
COc1ccc(S(=O)(=O)NCCc2csc3nc(-c4ccc(Cl)cc4)nn23)cc1C,-6.04% (inactive),–
COc1cccc(NC(=O)c2nc(SC)ncc2Cl)c1,-0.657% (inactive),–
Clc1ccc(/C=C/c2ncc3ccccn23)cc1,–,1.51 µM (active)
NC(=O)c1cc2c3ccccc3ccn2c1-c1ccccc1,–,13.5 µM (active)
O=C1NC(=Nc2ccccc2)S/C1=C\C=C\c1ccco1,–,6.01 µM (active)
O=c1nc2c(-c3ccccc3F)n[nH]n2c2ccccc12,–,7.57 µM (active)
O=C(/C=C/c1ccccc1Cl)Nn1cnc2ccccc2c1=O,-25.3% (inactive),–
CCOC(=O)c1ccc(NC(=O)c2nc(S(=O)(=O)Cc3ccccc3)ncc2Cl)cc1,–,1.69 µM (active)
COc1cccc(-c2nc3n(n2)CCc2ccccc2-3)c1,–,0.953 µM (active)
COC(=O)CSc1nc2ccccn2c(=O)c1C=O,6.66% (inactive),–
COn1c(=O)c(-c2cccc(Br)c2)[n+]([O-])c2ccccc21,1.19% (inactive),–
CC1CN(c2sc(S(C)(=O)=O)nc2S(=O)(=O)c2ccc(Cl)cc2)CC(C)O1 (stereo unspecified),-28.1% (inactive),–
Nc1c(Cl)c(Cl)nc(C(=O)N/N=C/c2ccco2)c1Cl,-5.24% (inactive),–
Brc1cc2c(cc1/C=N/Nc1nc3ccccc3s1)OCO2,–,2.69 µM (active)
CNc1nc(N)c([N+](=O)[O-])c(Nc2cccc(Cl)c2)n1,5.42% (inactive),–

Compound,"activity, negative = inhibition",Potency
Cc1cccc2cc3c(nc12)-c1ccccc1C3=O,–,10.7 µM (active)
Oc1ccc2ccccc2c1/C=C/c1ccc2c(Br)cc(Br)c(O)c2n1,–,10.7 µM (active)
Cc1ccc(NC(=O)CC2S/C(=N/N=C/c3ccco3)NC2=O)cc1Cl (stereo unspecified),-8.08% (inactive),–
COc1ccc(S(=O)(=O)N2CCN(C(=O)c3ccc([N+](=O)[O-])o3)CC2)cc1,8.39% (inactive),–
CSc1nc(Oc2ccc(Cl)cc2)c2sccc2n1,3.01% (inactive),–
CCN=c1scc(C)n1/N=C/c1ccsc1,–,6.75 µM (active)
O=C(Nc1ccccc1)c1nc[nH]c1C(=O)Nc1ccccc1F,-0.43% (inactive),–
CCN(CC)CCNC(=O)C(Cl)=C1C(Cl)=C(Cl)C(Cl)=C1Cl,-0.406% (inactive),–
O=C(CSc1ccc(-c2ccco2)nn1)N1CCCCCC1,–,16.9 µM (active)
Cc1nn(C)c(C)c1/C=C(/C(=O)C(C)(C)C)n1cncn1,-4.22% (inactive),–
Fc1cccc(Cc2c(-c3ccco3)nc3c4ccccc4ccn23)c1,–,0.379 µM (active)
Cc1sc2ncnc(NCc3ccco3)c2c1C,-16.7% (inactive),–
COc1cc(Cl)cc(/C=C/c2ccc3cccc(O)c3n2)c1OC,–,9.53 µM (active)
CC(/C=C(\NC(=O)c1ccccc1)C(=O)N=Nc1c(O)[nH]c2ccc(C)cc12)=C\c1ccccc1,-11.7% (inactive),–
Cc1ncc(N=Nc2ccccc2)c(-c2ccccc2)n1,-19.4% (inactive),–
N#Cc1c(-c2ccccc2)cc(-c2ccccc2)[nH]c1=O,1.09% (inactive),–
Cn1c(=O)n(CCc2ccccc2)c(=O)c2c1nc1n2CCN1Cc1ccco1,-19.5% (inactive),–
CNc1ccccc(C(=O)/C=C/c2ccccc2OC)c1=O,–,5.36 µM (active)
CNC(=O)C1CCN(S(=O)(=O)c2c(C)noc2/C=C/c2ccccc2F)CC1,3.63% (inactive),–

# Source: PubChem BioAssay AID651597 (National Center for Advancing Translational Sciences (NCATS), 2012)
